# Measurements: the supplement of paper PMC10849652
# Of roughly 7,900 targets only a part is listed; those with a hit were picked by preference. About 0.6% of all pairs of compound and target were hits. Values without a mark were called inactive.
# How the values were obtained:
# Experiment in all cases: log2 fold change, soluble protein after heating vs DMSO (PISA); higher = thermal stabilisation; K562 cells, 10 uM, 30 min; active = over 0.2 and 3.5 SD of the protein, either way, in both replicates (recomputed)
# [1] = compound: C1COCCN1CCN2C3=CC=CC=C3N=C2NC(=O)C4=CC(=CC=C4)[N+](=O)[O-] [IRAK-1-4 Inhibitor I]
# How it was run: (§1)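 Thermal stability values are relative to control samples and come from duplicates. They are expressed as log2 fold changes. For measurement, K562 cells (2×10^6 cells/mL) received 10 μM compound for 30 min, and aliquots were heated for 3 min over 48°C-58°C, pooled, and extracted at 4°C in PBS with 0.5% NP-40. Soluble protein, the supernatant after 21,000xg for 90 min, was quantified by TMTpro 16plex LC-MS/MS with equalised channel sums.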
# [2] = compound: C=CC(=O)N1CCC[C@@H](n2nc(-c3ccc(Oc4ccccc4)cc3)c3c(N)ncnc32)C1 [ibrutinib]
# How it was run: as §1
# [3] = compound: CC(=O)c1cnc2ccc(-c3cc(Cl)c(O)c(Cl)c3)nc2c1N[C@H]1CC[C@H](CN(C)C)CC1
# How it was run: as §1
# [4] = compound: CC(C)(C)Cn1c(N)nc2ccc(-c3[nH]c(C(C)(C)C)nc3-c3ccc(F)cc3)nc21 [ralimetinib]
# How it was run: as §1
# [5] = compound: CC(C)(O)CC(=O)NCCn1ccc2ncnc(Nc3ccc(Oc4cccc(C(F)(F)F)c4)c(Cl)c3)c21
# How it was run: as §1
# [6] = compound: CC(C)C1=C2N=C(C=C(N2N=C1)NCC3=CC=CC=C3)NCCCCCCN
# How it was run: as §1
# [7] = compound: CC(C)C[C@@H](C=O)NC(=O)[C@H](CC(C)C)NC(=O)[C@H](CC(C)C)NC(=O)OCc1ccccc1
# How it was run: as §1
# [8] = compound: CC(C)N(C[C@H]1O[C@@H](n2cnc3c(N)ncnc32)[C@H](O)[C@@H]1O)[C@H]1C[C@@H](CCc2nc3cc(C(C)(C)C)ccc3[nH]2)C1 [pinometostat]
# How it was run: as §1
# [9] = compound: CC1=C(C(CC(=O)N1)C2=CC=C(C=C2)C(F)(F)F)C(=O)NC3=C(C=C4C(=C3)C=NN4)F
# How it was run: as §1
# [10] = compound: CC1=C(C2=C(C=C1)C(=O)C3=CC=CC=C3N2CCCN)C
# How it was run: as §1
# [11] = compound: CC1=C(C=C(C=C1)NC(=O)C2=CC(=CC=C2)C(C)(C)C#N)NC3=CC4=C(C=C3)N=CN(C4=O)C
# How it was run: as §1
# [12] = compound: CC1=C(C=C(C=C1)NC(=O)C2=CC(=CC=C2)N(C)C)NC(=O)C3=CC=C(C=C3)O
# How it was run: as §1
# [13] = compound: CC1=CC=C(C=C1)SC2=C3C=C(SC3=CN=C2)C(=O)N
# How it was run: as §1
# [14] = compound: CC1=NC(=CC=C1)C2=C(N=C(N2)C(C)(C)C)C3=CC4=NC=CN=C4C=C3
# How it was run: as §1
# [15] = compound: CCCCN(Cc1ccc(C(=O)NO)cc1)C(=O)Nc1ccccc1 [Nexturastat A]
# How it was run: as §1
# [16] = compound: CCCS(=O)(=O)Nc1ccc(F)c(C(=O)c2c[nH]c3ncc(-c4ccc(Cl)cc4)cc23)c1F [vemurafenib]
# How it was run: as §1
# [17] = compound: CCCS(=O)(=O)Nc1ccc(F)c(C(=O)c2c[nH]c3ncc(Cl)cc23)c1F
# How it was run: as §1
# [18] = compound: CCCc1cc(C)[nH]c(=O)c1CNC(=O)c1cc(-c2ccnc(N3CCN(C)CC3)c2)cc2c1cnn2C(C)C
# How it was run: as §1
# [19] = compound: CCN(CC)Cc1ccc2cc(COC(=O)Nc3ccc(C(=O)NO)cc3)ccc2c1 [givinostat]
# How it was run: as §1
# [20] = compound: CCN(CCCOc1ccc2c(Nc3cc(CC(=O)Nc4cccc(F)c4)[nH]n3)ncnc2c1)CCOP(=O)(O)O [barasertib]
# How it was run: as §1
# Sequence of UniProt O00748 (O00748 whole entry, looked up): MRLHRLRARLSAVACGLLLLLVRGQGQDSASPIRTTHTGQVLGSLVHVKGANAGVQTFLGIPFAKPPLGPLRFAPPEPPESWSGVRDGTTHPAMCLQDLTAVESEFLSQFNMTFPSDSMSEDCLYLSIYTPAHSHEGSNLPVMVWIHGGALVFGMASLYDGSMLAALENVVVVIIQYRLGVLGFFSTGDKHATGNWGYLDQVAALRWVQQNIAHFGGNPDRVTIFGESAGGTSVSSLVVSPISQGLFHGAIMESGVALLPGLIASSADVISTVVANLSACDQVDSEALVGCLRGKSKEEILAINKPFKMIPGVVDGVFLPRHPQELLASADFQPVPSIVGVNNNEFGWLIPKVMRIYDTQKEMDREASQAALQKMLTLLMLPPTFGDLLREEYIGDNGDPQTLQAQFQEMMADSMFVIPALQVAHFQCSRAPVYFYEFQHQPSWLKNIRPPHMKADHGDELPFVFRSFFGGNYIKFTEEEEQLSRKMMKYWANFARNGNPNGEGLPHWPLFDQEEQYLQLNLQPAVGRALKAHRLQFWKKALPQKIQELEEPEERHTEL
# Sequence of UniProt P86791 (P86791 whole entry, looked up): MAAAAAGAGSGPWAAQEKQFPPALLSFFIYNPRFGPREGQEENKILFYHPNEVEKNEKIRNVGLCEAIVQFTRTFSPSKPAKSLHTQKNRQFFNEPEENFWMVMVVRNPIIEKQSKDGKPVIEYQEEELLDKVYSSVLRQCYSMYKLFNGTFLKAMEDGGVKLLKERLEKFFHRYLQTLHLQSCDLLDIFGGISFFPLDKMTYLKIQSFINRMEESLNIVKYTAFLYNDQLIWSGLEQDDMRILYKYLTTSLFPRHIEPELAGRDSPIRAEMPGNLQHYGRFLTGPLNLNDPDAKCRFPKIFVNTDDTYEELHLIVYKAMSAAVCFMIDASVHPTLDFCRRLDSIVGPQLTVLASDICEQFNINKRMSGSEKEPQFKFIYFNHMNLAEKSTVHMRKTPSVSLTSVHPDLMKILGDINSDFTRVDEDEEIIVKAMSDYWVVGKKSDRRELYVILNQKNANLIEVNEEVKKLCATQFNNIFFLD
# Sequence of UniProt Q8N163 (Q8N163 whole entry, looked up): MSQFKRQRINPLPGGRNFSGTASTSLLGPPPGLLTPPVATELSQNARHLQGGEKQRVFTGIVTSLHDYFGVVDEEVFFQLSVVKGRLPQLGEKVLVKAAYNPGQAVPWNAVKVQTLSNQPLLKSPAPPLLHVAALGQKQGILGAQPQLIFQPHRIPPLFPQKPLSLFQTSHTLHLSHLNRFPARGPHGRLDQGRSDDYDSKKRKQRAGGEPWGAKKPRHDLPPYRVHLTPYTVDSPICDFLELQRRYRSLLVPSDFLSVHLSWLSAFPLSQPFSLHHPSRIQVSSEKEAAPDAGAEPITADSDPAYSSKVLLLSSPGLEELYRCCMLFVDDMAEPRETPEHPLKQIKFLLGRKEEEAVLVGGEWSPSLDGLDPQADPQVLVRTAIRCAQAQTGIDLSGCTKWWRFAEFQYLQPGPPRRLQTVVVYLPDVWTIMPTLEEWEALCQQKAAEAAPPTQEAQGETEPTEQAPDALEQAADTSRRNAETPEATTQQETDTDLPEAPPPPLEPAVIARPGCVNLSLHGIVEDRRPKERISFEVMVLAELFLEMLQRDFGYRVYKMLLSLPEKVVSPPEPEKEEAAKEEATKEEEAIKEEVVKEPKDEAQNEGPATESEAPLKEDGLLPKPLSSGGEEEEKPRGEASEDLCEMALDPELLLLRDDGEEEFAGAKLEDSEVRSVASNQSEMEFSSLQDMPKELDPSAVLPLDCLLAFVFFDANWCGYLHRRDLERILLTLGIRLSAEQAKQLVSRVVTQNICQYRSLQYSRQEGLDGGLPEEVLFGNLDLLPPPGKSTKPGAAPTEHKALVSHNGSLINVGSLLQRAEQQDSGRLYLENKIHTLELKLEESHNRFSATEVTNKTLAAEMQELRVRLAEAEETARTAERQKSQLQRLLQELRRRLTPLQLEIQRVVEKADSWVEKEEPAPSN
# Sequence of UniProt P08962 (P08962 whole entry, looked up): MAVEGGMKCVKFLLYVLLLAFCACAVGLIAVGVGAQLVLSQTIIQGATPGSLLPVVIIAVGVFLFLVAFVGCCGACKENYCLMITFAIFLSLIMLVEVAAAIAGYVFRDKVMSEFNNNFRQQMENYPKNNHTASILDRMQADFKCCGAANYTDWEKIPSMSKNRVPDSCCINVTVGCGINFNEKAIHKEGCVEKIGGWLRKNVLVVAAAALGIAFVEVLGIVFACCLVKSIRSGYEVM
# Sequence of UniProt Q96JB5 (Q96JB5 whole entry, looked up): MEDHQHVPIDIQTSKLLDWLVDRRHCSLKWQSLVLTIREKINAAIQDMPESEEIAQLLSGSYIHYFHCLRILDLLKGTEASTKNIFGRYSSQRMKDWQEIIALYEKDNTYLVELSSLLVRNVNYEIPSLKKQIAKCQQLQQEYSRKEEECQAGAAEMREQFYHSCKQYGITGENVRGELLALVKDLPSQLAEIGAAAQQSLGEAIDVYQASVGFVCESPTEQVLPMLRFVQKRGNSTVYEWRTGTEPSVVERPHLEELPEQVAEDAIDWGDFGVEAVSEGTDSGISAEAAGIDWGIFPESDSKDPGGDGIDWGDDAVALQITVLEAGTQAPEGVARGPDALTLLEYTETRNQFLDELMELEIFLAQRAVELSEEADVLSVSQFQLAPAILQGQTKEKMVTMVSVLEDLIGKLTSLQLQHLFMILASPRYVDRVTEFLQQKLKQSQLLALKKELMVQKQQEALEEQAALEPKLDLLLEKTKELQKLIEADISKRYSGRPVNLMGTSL
# Sequence of UniProt Q5JTJ3 (Q5JTJ3 whole entry, looked up): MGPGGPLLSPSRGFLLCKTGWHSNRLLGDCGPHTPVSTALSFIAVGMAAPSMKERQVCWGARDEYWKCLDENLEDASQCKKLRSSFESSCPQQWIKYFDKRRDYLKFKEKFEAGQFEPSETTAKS
# Sequence of UniProt O75208 (O75208 whole entry, looked up): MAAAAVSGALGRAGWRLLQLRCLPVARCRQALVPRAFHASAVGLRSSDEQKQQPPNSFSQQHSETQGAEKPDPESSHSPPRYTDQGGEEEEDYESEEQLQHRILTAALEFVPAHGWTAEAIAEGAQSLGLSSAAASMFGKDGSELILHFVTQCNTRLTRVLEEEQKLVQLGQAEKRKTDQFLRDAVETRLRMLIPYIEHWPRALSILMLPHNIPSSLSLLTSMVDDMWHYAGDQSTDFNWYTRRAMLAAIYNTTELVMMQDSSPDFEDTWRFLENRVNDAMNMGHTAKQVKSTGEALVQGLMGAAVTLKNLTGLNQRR
# Sequence of UniProt P45973 (P45973 whole entry, looked up): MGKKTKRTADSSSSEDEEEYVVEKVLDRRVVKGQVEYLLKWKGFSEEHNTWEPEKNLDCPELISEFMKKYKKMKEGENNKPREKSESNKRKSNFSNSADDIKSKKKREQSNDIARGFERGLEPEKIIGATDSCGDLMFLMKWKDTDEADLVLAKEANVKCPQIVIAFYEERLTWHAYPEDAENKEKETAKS
# Sequence of UniProt O75976 (O75976 whole entry, looked up): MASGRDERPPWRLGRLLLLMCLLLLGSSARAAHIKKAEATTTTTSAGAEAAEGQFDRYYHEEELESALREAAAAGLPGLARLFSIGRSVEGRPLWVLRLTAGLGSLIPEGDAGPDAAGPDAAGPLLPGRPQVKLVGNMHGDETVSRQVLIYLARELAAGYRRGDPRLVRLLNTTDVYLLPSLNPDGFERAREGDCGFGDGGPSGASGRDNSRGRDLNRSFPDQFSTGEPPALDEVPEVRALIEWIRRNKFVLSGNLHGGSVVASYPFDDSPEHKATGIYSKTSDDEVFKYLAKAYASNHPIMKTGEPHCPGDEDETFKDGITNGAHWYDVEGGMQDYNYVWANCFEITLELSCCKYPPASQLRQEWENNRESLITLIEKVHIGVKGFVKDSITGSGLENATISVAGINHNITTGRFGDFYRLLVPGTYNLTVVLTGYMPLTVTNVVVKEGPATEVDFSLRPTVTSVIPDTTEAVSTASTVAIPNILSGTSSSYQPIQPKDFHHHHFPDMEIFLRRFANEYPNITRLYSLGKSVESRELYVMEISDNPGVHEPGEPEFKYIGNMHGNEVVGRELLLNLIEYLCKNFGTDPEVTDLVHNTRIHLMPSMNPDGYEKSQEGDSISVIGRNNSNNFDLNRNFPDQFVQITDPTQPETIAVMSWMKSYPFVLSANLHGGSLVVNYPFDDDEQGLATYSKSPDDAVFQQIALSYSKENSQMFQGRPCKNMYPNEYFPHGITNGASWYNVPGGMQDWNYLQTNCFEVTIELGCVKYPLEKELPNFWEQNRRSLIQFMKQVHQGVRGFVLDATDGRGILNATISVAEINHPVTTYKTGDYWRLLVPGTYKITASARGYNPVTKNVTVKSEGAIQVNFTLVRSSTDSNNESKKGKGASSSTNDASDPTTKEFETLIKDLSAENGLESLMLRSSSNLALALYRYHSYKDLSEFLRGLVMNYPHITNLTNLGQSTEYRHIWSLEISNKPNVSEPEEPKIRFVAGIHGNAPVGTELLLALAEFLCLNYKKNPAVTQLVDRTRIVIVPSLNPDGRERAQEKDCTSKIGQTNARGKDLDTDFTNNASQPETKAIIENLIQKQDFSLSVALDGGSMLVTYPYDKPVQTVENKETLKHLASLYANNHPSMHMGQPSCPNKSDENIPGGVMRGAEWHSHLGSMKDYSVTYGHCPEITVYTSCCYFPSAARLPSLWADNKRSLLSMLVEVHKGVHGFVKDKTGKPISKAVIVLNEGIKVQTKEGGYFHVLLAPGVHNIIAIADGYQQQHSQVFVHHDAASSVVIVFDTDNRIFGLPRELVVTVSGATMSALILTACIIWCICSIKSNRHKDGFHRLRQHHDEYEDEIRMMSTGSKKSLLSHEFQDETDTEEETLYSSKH
# Sequence of UniProt P21964 (P21964 whole entry, looked up): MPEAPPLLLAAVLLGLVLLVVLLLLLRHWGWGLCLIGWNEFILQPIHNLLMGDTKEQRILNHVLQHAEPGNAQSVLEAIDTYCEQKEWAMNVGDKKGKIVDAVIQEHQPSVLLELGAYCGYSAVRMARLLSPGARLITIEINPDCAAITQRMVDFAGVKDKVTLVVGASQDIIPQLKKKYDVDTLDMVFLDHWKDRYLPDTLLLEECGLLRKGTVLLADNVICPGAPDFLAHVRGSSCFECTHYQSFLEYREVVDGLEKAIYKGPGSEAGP
Target,log2 fold change [1],log2 fold change [2],log2 fold change [3],log2 fold change [4],log2 fold change [5],log2 fold change [6],log2 fold change [7],log2 fold change [8],log2 fold change [9],log2 fold change [10],log2 fold change [11],log2 fold change [12],log2 fold change [13],log2 fold change [14],log2 fold change [15],log2 fold change [16],log2 fold change [17],log2 fold change [18],log2 fold change [19],log2 fold change [20]
CDK5RAP3 isoform 4 (UniProt Q96JB5),-0.051,-0.068,-0.005,-0.015,-0.062,-0.056,-0.002,0.017,-0.031,0.009,0.018,-0.035,0.008,0.015,0.051,0.044,0.077,-0.015,0.109,0.029
CBX5 (UniProt P45973),-0.076,0.002,-0.102,-0.002,0.056,-0.067,-0.001,-0.058,-0.024,-0.545 (active),0.051,0.029,0.073,0.113,0.027,0.045,0.085,-0.051,0.043,-0.05
CD63 (UniProt P08962),0.022,0.036,0.032,0.047,0.006,0.081,0.056,0.007,0.017,0.003,-0.007,0.056,0.004,0.009,-0.072,0.064,-0.007,-0.125,0.096,-0.025
CPD (UniProt O75976),-0.011,-0.018,-0.015,-0.03,-0.058,-0.126,0.077,0.002,0.04,-0.019,-0.017,0,-0.01,-0.016,-0.001,-0.017,-0.021,-0.062,0.016,0.011
COQ9 (UniProt O75208),0.005,0.03,-0.007,-0.055,0.085,-0.092,-0.024,-0.062,0.019,0.043,0.016,0.045,0.054,0.064,-0.266 (active),0.041,-0.004,-0.006,-0.006,0.046
CCAR2 isoform 2 (UniProt Q8N163),-0.111,-0.061,-0.037,0.027,-0.222,-0.477 (active),-0.004,-0.039,0.111,-0.252,0.032,-0.048,-0.017,0.001,0,0.042,0.05,0.28,0.144,0.026
CA1 (UniProt P00915),0.068,-0.02,0.003,0.017,-0.031,0.119,-0.011,-0.006,-0.019,-0.043,-0.028,-0.008,0.03,0.014,-0.051,0.048,0.016,-0.039,-0.021,0.008
COA6 isoform 2 (UniProt Q5JTJ3),0.043,0.036,0.019,-0.071,0.045,0.059,-0.026,-0.04,0.016,-0.004,-0.054,-0.012,0.767 (active),0.036,0.007,-0.041,-0.009,-0.089,-0.02,-0.042
CES2 isoform 4 (UniProt O00748),-0.005,0.077,0.038,0.006,0.012,0.045,0.06,-0.02,-0.128,0,-0.003,-0.072,0.005,-0.065,0.058,-0.029,-0.105,0.003,0.021,0.022
CCZ1 (UniProt P86791),0.063,-0.001,-0.039,-0.051,-0.05,-0.287 (active),0.025,0.012,-0.007,0.006,-0.005,-0.029,0.014,0.035,0.009,0.024,0.011,-0.029,0.028,-0.011
COMT (UniProt P21964),0.01,-0.032,-0.065,-0.043,-0.007,0.006,-0.039,-0.024,-0.068,0.053,0.14,0.009,-0.012,0.019,0.036,0.011,0.002,0.005,0.144,-0.006
CDK13 (UniProt Q14004),-0.05,0.024,-0.52 (active),0.199,0.031,-0.171,0.081,0.043,0.013,-0.017,0.045,0.027,-0.047,0.056,-0.212,-0.056,-0.037,-0.011,-0.021,-0.029
CPSF6 isoform 2 (UniProt Q16630),-0.047,0,-0.599 (active),-0.017,0.02,-0.029,-0.053,0.004,-0.042,0.195,0.054,0.02,-0.027,0.02,-0.042,0.001,-0.069,0.035,0.048,-0.042
CNOT4 isoform 6 (UniProt O95628),0.044,0.016,-0.062,-0.048,0.002,0.038,-0.019,-0.025,0.018,0.051,-0.056,-0.012,0.005,0.023,-0.122,-0.014,-0.007,-0.069,-0.064,0.007
COCH (UniProt O43405),0.001,0.058,0.045,0.041,0.331 (active),0.021,-0.019,0.043,-0.072,-0.353,0.072,0.053,0.059,0.005,0.046,-0.067,-0.05,0.076,-0.049,0
CSTF3 (UniProt Q12996),0.087,0,0.019,-0.052,-0.026,0.132,-0.012,0.021,-0.018,0.262 (active),-0.038,0.014,-0.005,0.006,-0.072,-0.005,-0.008,-0.029,-0.05,0.007
